# Read-outs that look alike come from different tables or passages of the source.
# Experiments:
# Parameters in all cases: species or system human, MV4-11 + K-562 + COLO205 + SK-N-BE2 + OVCAR-8
# AKT1 = details: read-out: apparent Kd; compound concentrations:100 nM and 1000 nM (sheet 'Samples'); n = 1
# AKT2 = details: read-out: apparent Kd, n = 1
# ATM = details: read-out: apparent Kd; compound concentrations:100 nM and 1000 nM (sheet 'Samples'); n = 1
# CIT = details: read-out: apparent Kd, n = 1
# ERBB3 = details: read-out: apparent Kd; compound concentrations:100 nM and 1000 nM (sheet 'Samples'); n = 1
# GSK3A = details: read-out: apparent Kd, n = 1
# GSK3B = details: read-out: apparent Kd, n = 1
# LATS1 = details: read-out: apparent Kd, n = 1
# MARK2 = details: read-out: apparent Kd, n = 1
# MARK3 = details: read-out: apparent Kd, n = 1
# MARK4 = details: read-out: apparent Kd, n = 1
# PAK4 = details: read-out: apparent Kd, n = 1
# PAK6 = details: read-out: apparent Kd, n = 1
# PKN1 = details: read-out: apparent Kd, n = 1
# PKN3 = details: read-out: apparent Kd; compound concentrations:100 nM and 1000 nM (sheet 'Samples'); n = 1
# PRKACA = details: read-out: apparent Kd, n = 1
# PRKACB = details: read-out: apparent Kd; compound concentrations:100 nM and 1000 nM (sheet 'Samples'); n = 1
# PRKCD = details: read-out: apparent Kd, n = 1
# PRKCQ = details: read-out: apparent Kd, n = 1
# PRKG1 = details: read-out: apparent Kd, n = 1
# PRKX = details: read-out: apparent Kd, n = 1
# TTN = details: read-out: apparent Kd; compound concentrations:100 nM and 1000 nM (sheet 'Samples'); n = 1
# AGK = details: read-out: apparent Kd; compound concentrations:100 nM and 1000 nM (sheet 'Samples'); n = 1
# EGFR = details: read-out: apparent Kd; compound concentrations:100 nM and 1000 nM (sheet 'Samples'); n = 1
# HSP90B1 = details: read-out: apparent Kd; compound concentrations:100 nM and 1000 nM (sheet 'Samples'); n = 1
# MTHFD1 = details: read-out: apparent Kd; compound concentrations:100 nM and 1000 nM (sheet 'Samples'); n = 1
# NNT = details: read-out: apparent Kd; compound concentrations:100 nM and 1000 nM (sheet 'Samples'); n = 1
# AKT3 = details: read-out: apparent Kd; compound concentrations: 100 nM and 1000 nM (sheet 'Samples'), CATDS: 2.7204551549319601E-2; n = 1
# PRKAA2 = details: read-out: apparent Kd; compound concentrations: 100 nM and 1000 nM (sheet 'Samples'), CATDS: 2.6285000431917799E-2; n = 1
# PRKAG2 = details: read-out: apparent Kd; compound concentrations: 100 nM and 1000 nM (sheet 'Samples'), CATDS: 2.7426405634362501E-2; n = 1
# PRKCB = details: read-out: apparent Kd; compound concentrations: 100 nM and 1000 nM (sheet 'Samples'), CATDS: 2.6716167566890599E-2; n = 1
# RPS6KA4 = details: read-out: apparent Kd; compound concentrations: 100 nM and 1000 nM (sheet 'Samples'), CATDS: 3.80124112320347E-2; n = 1
# [1] = compound concentrations:100 nM and 1000 nM (sheet 'Samples')
structure (smiles),measurement,setting,value
CCn1c(-c2nonc2N)nc2c(C#CC(C)(C)O)ncc(OC[C@@H]3CCCN3)c21.O=C(O)C(F)(F)F [GSK614526A],potency estimated from few doses,AKT1,1090 nM
same,potency estimated from few doses,AKT2; [1],934 nM
same,potency estimated from few doses,ATM,303 nM
same,potency estimated from few doses,CIT; [1],983 nM
same,potency estimated from few doses,ERBB3,1810 nM
same,potency estimated from few doses,GSK3A; [1],365 nM
same,potency estimated from few doses,GSK3B; [1],440 nM
same,potency estimated from few doses,LATS1; [1],634 nM
same,potency estimated from few doses,MARK2; [1],762 nM
same,potency estimated from few doses,MARK3; [1],607 nM
same,potency estimated from few doses,MARK4; [1],1040 nM
same,potency estimated from few doses,PAK4; [1],66.7 nM
same,potency estimated from few doses,PAK6; [1],821 nM
same,potency estimated from few doses,PKN1; [1],215 nM
same,potency estimated from few doses,PKN3,150 nM
same,potency estimated from few doses,PRKACA; [1],144 nM
same,potency estimated from few doses,PRKACB,510 nM
same,potency estimated from few doses,PRKCD; [1],2140 nM
same,potency estimated from few doses,PRKCQ; [1],1170 nM
same,potency estimated from few doses,PRKG1; [1],69.9 nM
same,potency estimated from few doses,PRKX; [1],1.38 nM
same,potency estimated from few doses,TTN,544 nM
CS(=O)(=O)CCNCc1ccc(-c2ccc3ncnc(Nc4ccc(OCc5ccccc5)c(Cl)c4)c3c2)o1.Cl [GW574783B_PKIS1],potency estimated from few doses,AGK,1950 nM
same,potency estimated from few doses,EGFR,156 nM
same,potency estimated from few doses,HSP90B1,1710 nM
same,potency estimated from few doses,MTHFD1,1950 nM
same,potency estimated from few doses,NNT,1200 nM
CCn1c(-c2nonc2N)nc2c(C#CC(C)(C)O)ncc(OC3CCNCC3)c21.O=C(O)C(F)(F)F [GSK619487A],potency estimated from few doses,"AKT2; compound concentrations: 100 nM and 1000 nM (sheet 'Samples'), CATDS: 4.2627279294918302E-2",91.5 nM
same,potency estimated from few doses,AKT3,1300 nM
same,potency estimated from few doses,"CIT; compound concentrations: 100 nM and 1000 nM (sheet 'Samples'), CATDS: 2.7482144104810799E-2",1190 nM
same,potency estimated from few doses,"GSK3A; compound concentrations: 100 nM and 1000 nM (sheet 'Samples'), CATDS: 6.2878990302183399E-2",26.9 nM
same,potency estimated from few doses,"GSK3B; compound concentrations: 100 nM and 1000 nM (sheet 'Samples'), CATDS: 5.5559924345407602E-2",38 nM
same,potency estimated from few doses,"LATS1; compound concentrations: 100 nM and 1000 nM (sheet 'Samples'), CATDS: 4.8333915347555698E-2",58.6 nM
same,potency estimated from few doses,"MARK2; compound concentrations: 100 nM and 1000 nM (sheet 'Samples'), CATDS: 4.76140671076506E-2",61.6 nM
same,potency estimated from few doses,"MARK3; compound concentrations: 100 nM and 1000 nM (sheet 'Samples'), CATDS: 5.1082901600924303E-2",49 nM
same,potency estimated from few doses,"MARK4; compound concentrations: 100 nM and 1000 nM (sheet 'Samples'), CATDS: 4.9590510521074001E-2",53.9 nM
same,potency estimated from few doses,"PAK4; compound concentrations: 100 nM and 1000 nM (sheet 'Samples'), CATDS: 0.104490197523791",7.55 nM
same,potency estimated from few doses,"PAK6; compound concentrations: 100 nM and 1000 nM (sheet 'Samples'), CATDS: 0.160954118330599",2.74 nM
same,potency estimated from few doses,"PKN1; compound concentrations: 100 nM and 1000 nM (sheet 'Samples'), CATDS: 6.8915050548370396E-2",21.1 nM
same,potency estimated from few doses,PRKAA2,1810 nM
same,potency estimated from few doses,"PRKACA; compound concentrations: 100 nM and 1000 nM (sheet 'Samples'), CATDS: 4.9144940605522901E-2",55.5 nM
same,potency estimated from few doses,PRKAG2,1210 nM
same,potency estimated from few doses,PRKCB,1540 nM
same,potency estimated from few doses,"PRKCD; compound concentrations: 100 nM and 1000 nM (sheet 'Samples'), CATDS: 3.7280479553999199E-2",162 nM
same,potency estimated from few doses,"PRKCQ; compound concentrations: 100 nM and 1000 nM (sheet 'Samples'), CATDS: 2.7638944484762E-2",1130 nM
same,potency estimated from few doses,"PRKG1; compound concentrations: 100 nM and 1000 nM (sheet 'Samples'), CATDS: 7.0196377588655406E-2",20.1 nM
same,potency estimated from few doses,"PRKX; compound concentrations: 100 nM and 1000 nM (sheet 'Samples'), CATDS: 0.203063152086782",1.58 nM
same,potency estimated from few doses,RPS6KA4,148 nM
